These results are taken from PubChem BioAssay.

“And” between values parts separate entries of the source, which are not always exact repeats. Equal entries are not always repeated. Inconclusive results are not listed. The source made the active and inactive calls. Cut-off read from the data, not from the text of the source, unless noted: active = inhibition above about 80%; inactive = the rest.

Assay [1] can be described thus: growth inhibition, single agents and combos, LFS_MB_1R, cell-based, cisplatin or BGB combos, synergistic combos for chromothripsis tumors (AID 1671452).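 Note: cells exposed for 96 hours before readout.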 To be noted: LFS_MB_1R medulloblastoma cells, stronger effect = higher value.
Assay [2] in a line: growth inhibition, single agents and combos, HTB85, cell-based, BGB or cisplatin IC20 combos, synergistic combos for chromothripsis tumors (AID 1671453).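 Note: cells exposed for 96 hours before readout; 0% = vehicle DMSO and 100% = high DMSO killing control.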 The note with it: HTB85 osteosarcoma cells, drug combinations, stronger effect = higher value.
Assay [3] can be described thus: growth inhibition, single agents and combos, CRL2098, cell-based, BGB or cisplatin IC20 combos, synergistic combos for chromothripsis tumors (AID 1671454).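 Note: cells exposed for 96 h before readout; 0% = vehicle DMSO and 100% = killing by high DMSO.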 The note with it: CRL2098 osteosarcoma cells, drug combinations, stronger effect = higher value.
Assay [4] can be described thus: growth inhibition, single agents and combos, HD-MB03, cell-based, BGB or cisplatin IC20 combos, synergistic combos for chromothripsis tumors (AID 1671455; in the data active = inhibition above about 83%;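 note: 0% = vehicle DMSO and 100% = high DMSO as cytotoxic control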). The note with it: HD-MB03 medulloblastoma cells, stronger effect = higher value.
Assay [5] is described as follows: growth inhibition, single agents and combos, UWB1.289, cell-based, BGB or cisplatin combos, synergistic combos for chromothripsis tumors (AID 1671456).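 Note: cells exposed to compound for four days; 0% = vehicle DMSO and 100% = killing by high DMSO.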 To be noted: UWB1.289 ovarian carcinoma cells, stronger effect = higher value.
A short description of assay [6]: growth inhibition, single agents and combos, LFS_MB_2R, cell-based, cisplatin combos, synergistic combos for chromothripsis tumors (AID 1671457).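 Note: cells exposed to compound for four days before readout.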 The note with it: LFS_MB_2R medulloblastoma cells, stronger effect = higher value.
Assay [7] can be described thus: growth inhibition, MDA-MB-436, cell-based, BGB or cisplatin combos, synergistic combos for chromothripsis tumors (AID 1671458; call rule not given here;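 note: cells exposed for 96 hours; 0% = vehicle DMSO and 100% = killing by high DMSO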). To be noted: MDA-MB-436 breast carcinoma growth inhibition, drug combinations, stronger effect = higher value.
The nature of assay [8]: UWB1.289_BRCA1 ovarian cancer growth, cell-based, BGB or cisplatin combinations (AID 1671459). The note with it: UWB1.289 BRCA1 ovarian carcinoma, drug combinations, stronger effect = higher value.
Assay [9] can be described thus: drug combination toxicity in non-malignant astrocytes – cell-based, BGB or cisplatin IC20 combos, cytotoxicity control for chromothriptic childhood tumor combination screen (AID 1671460).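 Note: cells exposed to compounds for 96 hours before viability readout; 0% = vehicle and 100% = killing control.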 To be noted: Human astrocytes, viability inhibition, drug combinations, at 0.5 µM, stronger effect = higher value.
The nature of assay [10]: BT084 cell growth, single and combined drugs, ICGC_MB145, cisplatin and BGB IC40 combos (AID 1671461).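 Note: cells exposed to drugs for 96 hours; 0% = vehicle DMSO and 100% = high DMSO full killing control.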 To be noted: BT084 medulloblastoma cells, drug combinations, stronger effect = higher value.
A short description of assay [11]: RCMB18 cell growth, single agent and combined, cisplatin and BGB IC40 combos (AID 1671462).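 Note: cells exposed to compound for four days.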 To be noted: RCMB18 medulloblastoma cells, stronger effect = higher value.
Assay [12] can be described thus: CRL1545 cell growth, single agent and combined, cisplatin and BGB IC20 combos (AID 1671464).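 Note: cells exposed to compound for 96 hours before readout; 0% = vehicle DMSO and 100% = high DMSO killing control.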 The note with it: CRL1545 osteosarcoma cells, stronger effect = higher value.
A short description of assay [13]: compounds altering HSF1 focus formation in cells – imaging, Selleck Cancer Library (AID 1347162; in the data active = plate-normalised HSF1 focus index below about 0.46). The note with it: human cells, HSF1 nuclear foci imaging, at 10 µM; SSMD: measured here: HSF1 foci SSMD mean; cell count: measured here: cell number; plate-normalised HSF1 focus index: stronger effect = lower value.
Assay [14] is described as follows: rescue of PC12 cells from polyQ htt toxicity – LDH release (AID 1610). To be noted: PC12 mutant huntingtin toxicity, final LDH at 4 uM, stronger effect = lower value.
Assay [15] in a line: chitosan synthesis blockers in C. neoformans – flow cytometry, Cibacron Brilliant Red staining (AID 1347148; call rule not given here;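 note: compound exposure lasted three days at 37 degrees C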). To be noted: Cryptococcus neoformans chitosan, stronger effect = lower value; at 99.1 µM unless noted.
Setting [16] is: measured here: combination with cisplatin, at 0.5 µM.
Setting [17] is: measured here: combination with cisplatin, at 5 µM.

The inhibition is the drop in the measured response relative to a control, in per cent. Consider `Cn1c(=O)c2[nH]cnc2n(C)c1=O`, for which the inhibition in assay [1] (at 0.5 µM) was -21.9% (inactive) and -0.42% (inactive) and -31.4% (inactive); in [1] (measured here: combination with BGB IC40, at 0.05 µM), -26.4% and 1.86% and -7.92%; in [1] (setting [16]), -14.9% and -0.619% and -31.4%; in assay [1] (setting [17]) it was 8.09% and -20.9% and -28.9%; in assay [2] (at 0.5 µM) it was 4.06% (inactive) and -19.4% (inactive) and 3.27% (inactive); in assay [2] (measured here: with BGB IC20, at 0.5 µM), -3.78% and -35% and -47%. In addition, the inhibition was -9.64% and -9.51% and -34.2% in assay [2] (measured here: with BGB IC20, at 5 µM); -5.37% and -29.8% and 44.7% in assay [2] (measured here: with cisplatin IC20, at 0.5 µM); -42.2% and 14.2% and 0.95% in assay [2] (measured here: with cisplatin IC20, at 5 µM); 4.95% and 14.1% and 12.1% in assay [2] (single agent, at 5 µM); -26.5% (inactive) and -30.1% (inactive) and -56.1% (inactive) in assay [3] (at 0.5 µM); -30.2% and -27.7% and -48.2% in [3] (measured here: combination with BGB at IC20, at 0.5 µM). Moreover, the inhibition in [3] (measured here: combination with cisplatin at IC20, at 0.5 µM) was -14.9% and -28.7% and -88%; in [4] (at 0.5 µM), -13.1% (inactive) and -5.07% (inactive) and -0.46% (inactive); in [4] (measured here: combo with BGB at IC20, at 0.5 µM), -12% and -8.62% and 8.13%; in [4] (measured here: combo with cisplatin at IC20, at 0.5 µM) it was -20.1% and -3.43% and -7.86%; in assay [5] (at 0.5 µM) it was 4.45% (inactive) and -2.98% (inactive) and 2.06% (inactive); in assay [5] (measured here: inhibition with BGB combination, at 0.05 µM), -14.7% and -27.6% and -12%. Moreover, the inhibition was -7.61% and -9.15% and -16.4% in [5] (measured here: inhibition with cisplatin combination, at 0.05 µM); -18.7% (inactive) and -17.5% (inactive) and -20.5% (inactive) in assay [6] (at 0.5 µM); -25.2% and -14.1% and -19.4% in assay [6] (setting [16]); -67.2% and -2.43% and -20.9% in assay [6] (setting [17]); -17.5% (inactive) and -19.5% (inactive) and -13.6% (inactive) in [7] (at 0.5 µM); -12% and -14.3% and -17.1% in assay [7] (measured here: BGB combination, at 0.5 µM). In addition, the inhibition is -13.2% and -18.8% and -9.87% in assay [7] (measured here: BGB combination, at 5 µM); -40.2% and -33.9% and -18.2% in [7] (measured here: cisplatin combination, at 0.5 µM); -36.3% and -17.6% and -0.817% in assay [7] (measured here: cisplatin combination, at 5 µM); -19.8% and 16.6% and -0.184% in [8] (BGB combination, concentration series, at 5 µM); -1.02% (inactive) and -1.86% (inactive) and -8.23% (inactive) in assay [8] (at 0.5 µM); 10.1% and 4.75% and 18.9% in [8] (cisplatin combination, concentration series, at 5 µM). Moreover, the inhibition in [9] was 0.61% (inactive) and -3.23% (inactive) and 6.04% (inactive); in assay [9] (measured here: combo with BGB IC20), -5.91% and -4.46% and 10.7%; in [9] (measured here: combo with cisplatin IC20) it was -10.6% and -12% and 4.82%; in [10] (at 0.5 µM), -52.1% (inactive) and -29.3% (inactive) and -9.65% (inactive); in [10] (cisplatin combination, at 0.5 µM), -24.1% and -32.5% and -4.44%; in assay [10] (cisplatin combination, at 5 µM), -14.9% and -47.9% and -47.4%. Also, the inhibition in assay [10] (measured here: BGB IC40 combination 0.05 uM, at 0.05 µM) is -3.16% and -19.9% and 10.3%; in [10] (single agent, at 5 µM), -10.6% and -25.6% and -15.2%; in assay [11] (at 0.5 µM), -12.3% (inactive) and -7.91% (inactive) and -23.8% (inactive); in [11] (cisplatin combo, at 5 µM), -18.4% and 16.4% and 3.76%; in assay [11] (measured here: BGB IC40 combination, at 0.05 µM) it was -15.1% and -0.46% and -14.9%; in assay [11] (setting [16]), 5.37% and -0.222% and -34.5%. The inhibition is -20% and -29.1% and -26.4% in assay [11] (single agent, at 5 µM); 2.86% (inactive) and -13.9% (inactive) and -23% (inactive) in assay [12] (at 0.5 µM); 6.54% and -1.14% and 25.3% in assay [12] (measured here: with BGB IC20 combination, at 0.5 µM); -1.22% and -20.4% and -47.1% in assay [12] (measured here: with cisplatin IC20 combination, at 0.5 µM); 6.84% and 45.8% and 6.98% in assay [12] (single agent, at 0.05 µM); 18.7% and 15.6% and -12.3% in [12] (single agent, at 5 µM).

As to `C[C@]12CCC(=O)C=C1CC[C@@H]1[C@@H]2[C@@H](O)C[C@@]2(C)[C@H]1CC[C@]2(O)C(=O)CO`, in assay [13], the SSMD was found to be 2.5, the cell count worked out at 6980 and the plate-normalised HSF1 focus index is 1.13 (inactive).

As for `O=C1[C@H](CC[C@H](O)c2ccc(F)cc2)[C@@H](c2ccc(O)cc2)N1c1ccc(F)cc1`, in assay [13], the SSMD turned out to be 0.185, the cell count was found to be 6580 and the plate-normalised HSF1 focus index is 1.01 (inactive).

The compound `CNC(=O)Oc1ccc2c(c1)[C@]1(C)CCN(C)[C@@H]1N2C` registered a normalised LDH release in assay [14] of 0.859.

In the case of `CC[C@]1(O)C[C@@H]2CN(CCc3c([nH]c4ccccc34)[C@@](C(=O)OC)(c3cc4c(cc3OC)N(C)[C@H]3[C@@](O)(C(=O)OC)[C@H](OC(C)=O)[C@]5(CC)C=CCN6CC[C@]43[C@@H]65)C2)C1`, the fold fluorescence in assay [15] is 15.3 [at 55 µM] (inactive).

Turning to `COc1cc2nc(N3CCN(C(=O)c4ccco4)CC3)nc(N)c2cc1OC`, the fold fluorescence in assay [15] is 6.39 [at 130.4 µM] (inactive).

With `OCCN(CCO)c1nc(N2CCCCC2)c2nc(N(CCO)CCO)nc(N3CCCCC3)c2n1`, the fold fluorescence in [15] is 2.89 (active).

Consider `NC(N)=NC(=O)c1nc(Cl)c(N)nc1N`, for which the fold fluorescence in assay [15] was 7.16 [at 217.7 µM] (inactive).
